# Only some compounds are listed: those with a hit (about 10% of all), similar ones and a draw of the others.
# BAZ2B block – qHTS Assay for Inhibitors of BAZ2B. hit rate 4.4% among 360,000. AlphaScreen BAZ2B-H3K14Ac peptide displacement. Potency, µM (titrated, usually from 114 µM), for inactives: top-dose activity change, negative = inhibition, hits mostly inhibitors; note: potency is the fitted concentration of half-maximal effect; % is set by controls: 0 for no effect and ±100 for the full control effect; nearly all actives have a fitted effect of over 60% in size
#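 Protein-peptide AlphaScreen: BAZ2B 50 nM, b-H3K14Ac 50 nM, 1x PBS pH 7.4 + 0.01% Tween-20. Preincubation 30 min RT; cpd 30 min RT (top 110 uM); beads 20 min RT, light-protected.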
# G9a block – qHTS Assay for Inhibitors of Histone Lysine Methyltransferase G9a | Histone-lysine N-methyltransferase EHMT2 (Homo sapiens), Q96KQ7 | G9a H3K9 monomethylation, AlphaScreen, 2 h | Potency, µM (top dose mostly 102 µM), without a hit: top-dose activity, negative = inhibition, hits mostly inhibitors | hit rate 8.8% among 350,000 | AID 504332, 2011; note: potency is the fitted concentration of half-maximal effect; % is set by controls: 0 for no effect and ±100 for the full control effect; nearly all actives have a fitted effect of over 75% in size
#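 Readings reflect AlphaScreen signal from monomethyl-H3K9 antibody detection. HMT at 20 nM; substrate b-H3K9 500 nM; cofactor SAM 20 uM; 2 h RT reaction; compounds tested as titrations in qHTS with 15 min preincubation.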
# CtBP-E1A inh – qHTS Assay for Inhibitors of the CtBP/E1A Interaction | CtBP / adenovirus E1A interaction (AlphaScreen) | AlphaScreen GST-E1A/His-CtBP binding, 1536-well; active compounds read low | activity change, % (concentration not given with the values) | hit rate 0.49% among 340,000 | AID 651724, 2012; in the data active = activity change below about -65%; inconclusive = mostly about -30% to -63%; note: % is set by controls: 0 for no effect and ±100 for the full control effect
#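 GST-E1A and His-tagged CtBP (125 nM each as 5X stock) were preincubated with pin-transferred compound for 2 h at 37 °C in the dark, then glutathione donor and nickel acceptor beads were added for 1 h before AlphaScreen reading.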
# HP1b chromo inh – HTS for Inhibitors of HP1-beta Chromodomain Interactions with Methylated Histone Tails | AlphaScreen HP1-beta / biotin-H3K9me3 peptide binding | Potency, µM (top dose mostly 114 µM), for the others: at the top dose activity change, negative = inhibition, hits mostly inhibitors | AID 540317, 2011 | Chromobox protein homolog 1 (Homo sapiens), P83916 | hit rate 0.56% among 390,000; note: potency is the fitted concentration of half-maximal effect; nearly all actives have a fitted effect of over 70% in size
#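 AlphaScreen: HP1-beta (50 nM) preformed 30 min with biotin-H3(1-18)K9me3 peptide (50 nM) in PBS pH 7.4, 0.01% Tween-20. Compound added for 30 min at RT, then streptavidin donor/nickel chelate acceptor beads (10 ug/mL) for 30 min.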
# Six1-Eya2 blk – qHTS Assay for Inhibitors of the Six1/Eya2 Interaction; Homeobox protein SIX1 (Homo sapiens) + Protein phosphatase EYA2 (Homo sapiens), …; AlphaScreen GST-Six1/His-Eya2 binding, biochemical; active compounds read low; activity change, % (concentration not given with the values); hit rate 0.56% among 360,000; in the data active = activity change below about -65%; inconclusive = mostly about -30% to -63%; note: % is set by controls: 0 for no effect and ±100 for the full control effect
#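 AlphaScreen luminescence read after one hour at 37 °C in darkness. Pin-transferred compounds met GST-Six1 and His-Eya2 protein (5X stock 250 nM/500 nM) plus glutathione donor and Ni-chelate acceptor beads (5X, 50 ug/mL).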
# JMJD2A Tudor – qHTS Assay for Inhibitors of JMJD2A-Tudor Domain | AlphaScreen JMJD2A-Tudor / H3K4me3 peptide binding | Potency, µM (series often up to 114 µM), for inactives: at the highest dose activity change, negative = inhibition, actives largely listed as inhibitors | Lysine-specific demethylase 4A (Homo sapiens), O75164 | hit rate 4.4% among 390,000 | AID 504339, 2011; note: potency is the fitted concentration of half-maximal effect; % is set by controls: 0 for no effect and ±100 for the full control effect; nearly all actives have a fitted effect of over 50% in size
# Starred values were filed as active, the others as inactive; ? = inconclusive; . = no result shown; [ ] = dose if it differs, or a comment. Unless noted, calls come from the whole dose curve; as a rule, active = well fitted inhibition curve with a large enough effect; inconclusive = small, poorly fitted or top-dose-only effect; inactive = no such curve, though single readings can be large or run the other way.
SMILES,BAZ2B block,G9a block,CtBP-E1A inh,HP1b chromo inh,Six1-Eya2 blk,JMJD2A Tudor
COc1cccc(-n2c(SCC(=O)Nc3cc(C)on3)nc3c([nH]c4ccccc43)c2=O)c1,-21%,40µM*,-6,37%,-11,-17%
CSCCOC(=O)c1[nH]c2c(c1C)C(=O)CC(c1ccco1)C2 (stereo unspecified),45µM*,22µM*,-3,?,-21,35µM*
CCOc1ccccc1C(=O)N(Cc1cc(OC)c(OC)c(OC)c1)C1CCS(=O)(=O)C1 (stereo unspecified),2%,12%[59 µM],.,15%,.,-17%
Nc1nc(F)cc(NCc2ccccc2)n1,-21%,-10%[59 µM],.,31%,4,1%
CCc1ccc(/C=C/c2c[nH]c3ccccc23)[n+](CC)c1,0%,7.1µM*,-23,22%,?,?
COc1ccccc1N1CCN(S(=O)(=O)CCNC(=O)Cc2ccc(Cl)cc2)CC1,-2%,-5%[59 µM],.,8%[57 µM],.,-15%
COc1cc(-c2nc3ccc(C)cn3c2Nc2ccc3c(c2)OCCO3)ccc1O,14µM*,22µM*,-21,50µM*,-24,?
Cc1cc(C)cc(N2C(=O)N(Cc3cc(=O)n4ccccc4n3)c3ccccc3S2(=O)=O)c1,-7%,1%[59 µM],.,26%,.,-22%
CC(C)(CC(=O)NCc1ccc(Cl)cc1Cl)CC1=NS(=O)(=O)c2ccccc2N1,-10%,-10%[59 µM],.,30%,.,-22%
O=C(O)C[C@H]1c2ccc(C(F)(F)F)cc2S(=O)(=O)N1C1CCCCC1,.,.,-25,39%,10,-13%
Cc1ccc(C)c(SCC(=O)N(C)CC(=O)Nc2ccc(N3CCOCC3)cc2)c1,-35%,45µM*,1,8%,-7,-17%
Cc1cc(-c2ccccc2N)n[nH]1,?,50µM*,-3,19%,3,-12%
C=C1c2ccccc2NC(=O)N1c1ccc(C)cc1,5%,8.9µM*,5,19%,6,-20%
Cc1sc2nc(-c3ccncc3)[nH]c(=O)c2c1-c1ccccc1,4%,16%[59 µM],.,.,.,.
O=[N+]([O-])c1ccc2nc(NCCCO)nc(-c3ccccc3)c2c1,-4%,0%[59 µM],-23,?,-19,?
NNC(=O)CCc1ccc(S(=O)(=O)N2CCOCC2)cc1,6%,-44%,.,77%,22,5%
CCC(C)NC(=O)c1c(N)n(/N=C/c2ccccn2)c2nc3ccccc3nc12 (stereo unspecified),-37%,50µM*,2,16%,-6,-34%
C[n+]1ccccc1/C=C/c1ccc(C#N)cc1,45µM*,7%[0.501 µM],3,?,3,22µM*
C=CCN(Cc1cccs1)C(=O)COc1ccc2c(c1)OCO2,.,.,9,-8%,-6,-27%
Cc1cccc(NC(=O)C2CCN(C(=O)c3ccc(Cl)cc3)CC2)n1,7%,-10%[2.33 µM],-5,21%,0,-7%
CCCN(C(=O)CSCc1c(C)noc1C)c1c(N)n(Cc2ccccc2)c(=O)[nH]c1=O,3%,45µM*,2,-14%,6,-15%
O=C(Cn1nc(C(F)F)cc1C(F)F)NNC(=S)Nc1ccc([N+](=O)[O-])cc1,-30%,20µM*,4,-14%,-1,?
CC1CCc2nc3ncn(CC(=O)Nc4cccc(C#N)c4)c(=O)c3cc2C1 (stereo unspecified),-19%,10%[59 µM],.,23%[57 µM],.,-2%
COc1ccc(NS(=O)(=O)c2ccc(NC(=S)NC(=O)/C=C/c3ccccc3)cc2)nn1,-38%,?,-1,?,-17,-34%
CC(=O)c1c(Cl)nc2cccc3c2c1-c1ccccc1C3=O,-27%,28µM*,-15,4%,-11,-34%
SMILES,BAZ2B block,G9a block,CtBP-E1A inh,HP1b chromo inh,Six1-Eya2 blk,JMJD2A Tudor
C=CCn1c(Cc2cccc3ccccc23)n[nH]c1=S,-24%,2.2µM*,3,-7%,3,50µM*
CO/N=C(\C(=O)O)c1csc(NN=C(C)C)n1,-19%,22µM*,-13,?,-21,22µM*
COc1cc2c(cc1OC)C(c1cc(Br)ccc1O)N(C(C)=O)CC2 (stereo unspecified),.,.,2,-3%,3,-7%
CC(C)(C)C(=O)COC(=O)c1ccc(O)cc1,-2%,12%[59 µM],6,63%,1,-15%
CCc1ccc(NC(=O)CCn2cccc2)cc1,?,50µM*,-13,-17%,-3,-30%[57.1 µM]
O=C(CNCc1ccco1)Nc1ccccc1-n1cccc1,?,13µM*,11,-9%,-1,?
CN(C)c1ccc2c(c1[N+](=O)[O-])Cc1ccccc1-2,.,.,9,?,?,16µM*
CCOC(=O)C1CCCN(S(=O)(=O)c2cc3[nH]c(=O)c(=O)[nH]c3cc2C)C1 (stereo unspecified),-1%,12%,3,38%,-4,-14%
Cc1ccc(CN2C(=O)C(O)(c3c(C)[nH]c4ccccc34)c3ccccc32)cc1 (stereo unspecified),45µM*,?,.,?,.,?
CCc1cccc(C)c1Nc1c(-c2ccsc2)nc2ncccn12,?,-43%[59 µM],.,0%,.,-35%
COc1cc(/C=C2\SC(=S)N(C(C(=O)O)c3ccccc3)C2=O)ccc1O (stereo unspecified),?,8.9µM*,.,?,-25,-32%
O=C(CCn1cnc(-c2ccccc2)c1-c1ccccc1)N/N=C/c1ccccc1O,?,45µM*,-29,?,-19,25µM*
C/C(=N\NC(=O)c1cccc2ccccc12)c1ccccn1,16µM*,.,-92*,16%,-91*,56µM*
CC(C)=CC(=O)OCc1csc(CC(=O)Nc2ccccc2C)n1,-3%,-7%,7,63%,7,-14%
CCOc1ccc(NC(=O)C(c2ccccn2)N(C(=O)CCl)c2ccc(OC)cc2)cc1 (stereo unspecified),?,2µM*,-5,-27%,-10,89µM*
NC1=NC(=O)/C(=C\c2ccc(O)c([N+](=O)[O-])c2)S1,-31%,?,-82*,-15%,-76*,-15%

# Bioassay records: PubChem BioAssay, National Center for Advancing Translational Sciences (NCATS)
